# The list is not random: actives were taken first. Their share in the collection is about 18%.
# DT40 TDP1 no CPT – qHTS for Inhibitors of human tyrosyl-DNA phosphodiesterase 1 (TDP1): qHTS in cells in absence of CPT | DT40 Tdp1-/- hTDP1 cells, no CPT, ATP luminescence, 48 h | Potency, µM (titrated, usually from 46.2 µM), without a hit: at the highest dose activity change, negative = growth inhibition, usual class: inhibitors | 15% of 420,000 active | AID 686978, 2013; also: potency is read from the fitted curve at half-maximal effect; % is scaled to controls: 0 for no effect and ±100 for the full control effect; nearly all actives have a fitted effect of over 55% in size
#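 Growth kinetics read by CellTiter-Glo luminescence after ≥48 hr at 37 °C. Cells: DT40 Tdp1-/- stably carrying human TDP1, 400 per well, compound exposure in the absence of CPT (DMSO vehicle).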
# HepG2 viability – counter-screen for TGF-b inhibitors: cytotoxicity in HepG2 cells; HepG2 CAGA-GFP viability, ATP luminescence, 18 h; Potency, µM (series often up to 46.1 µM), without a hit: top-dose activity change, negative = cytotoxicity, usual class: cytotoxic; 0.76% of 410,000 active; also: potency is read from the fitted curve at half-maximal effect
#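 CellTiter-Glo luminescence gave cytotoxicity after 18 hours at 37 degrees C. The cells were HepG2 CAGA-GFP in 1% FBS DMEM, stimulated with 500 pg/mL TGF-beta after compound addition. %Activity was normalised to no-cell wells (complete cell-killing) and DMSO (no toxicity), and curves were fitted and classified.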
# TGFb SMAD3 inh – TGF-b pathway inhibition. HepG2 CAGA-GFP TGF-b/SMAD3 reporter, GFP fluorescence, 18 h; TGF-beta stimulated, 500 pg/mL final. Potency, µM (highest dose often 46.1 µM), for the others: top-dose activity, negative = inhibition, most hits filed as inhibitors. 1.2% of 410,000 active; also: potency is read from the fitted curve at half-maximal effect; % is scaled to controls: 0 for no effect and ±100 for the full control effect; nearly all actives have a fitted effect of over 65% in size
#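 Inhibition was scored as loss of TGF-beta-induced (500 pg/mL final, 18 hours, 37 degrees C) GFP in HEPG2 cells carrying a CAGA-GFP reporter, in DMEM with 1% FBS. Well GFP was summed per cell; Activity was normalised to unstimulated and stimulated DMSO wells, then concentration-response fitting.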
# TDP1 block – inhibitors of human tyrosyl-DNA phosphodiesterase TDP1; Q9NUW8; recombinant TDP1, AlphaScreen DNA substrate cleavage; Potency, µM (doses to about 130 µM), for inactives: at the highest dose activity change, negative = inhibition, actives largely listed as inhibitors; 0.28% of 350,000 active; also: potency is read from the fitted curve at half-maximal effect; % is scaled to controls: 0 for no effect and ±100 for the full control effect; nearly all actives have a fitted effect of over 40% in size
# Target sequence (Q9NUW8 whole entry, looked up): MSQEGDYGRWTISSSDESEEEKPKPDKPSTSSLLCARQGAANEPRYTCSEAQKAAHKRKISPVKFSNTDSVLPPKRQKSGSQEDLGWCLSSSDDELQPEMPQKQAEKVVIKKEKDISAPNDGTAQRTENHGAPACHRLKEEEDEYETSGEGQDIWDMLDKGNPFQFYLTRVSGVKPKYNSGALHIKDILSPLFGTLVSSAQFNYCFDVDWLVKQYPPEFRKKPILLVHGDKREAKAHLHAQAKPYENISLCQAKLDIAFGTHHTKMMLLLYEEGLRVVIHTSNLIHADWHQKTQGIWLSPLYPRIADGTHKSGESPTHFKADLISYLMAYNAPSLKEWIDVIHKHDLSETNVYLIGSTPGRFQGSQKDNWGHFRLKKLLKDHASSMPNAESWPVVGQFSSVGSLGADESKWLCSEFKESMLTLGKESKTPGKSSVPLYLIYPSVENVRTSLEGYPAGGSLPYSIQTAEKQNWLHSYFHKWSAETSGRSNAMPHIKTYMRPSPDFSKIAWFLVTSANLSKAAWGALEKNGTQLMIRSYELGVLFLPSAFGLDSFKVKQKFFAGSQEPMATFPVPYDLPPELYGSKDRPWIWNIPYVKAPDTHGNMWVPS
#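 Enzyme-compound mixtures sat 15 min at room temperature, followed by a 5 min reaction with 15 nM final substrate and 10 min with AlphaScreen beads. Recombinant human Tdp1 was used at 1 nM final.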
# DT40 TDP1 CPT – DT40-hTDP1 cell growth loss with CPT; chicken DT40 Tdp1-/-;hTDP1 cells + 20 nM CPT, ATP luminescence, 48 h; AID 686979; Potency, µM (highest dose often 46.2 µM), inactives show at the top dose activity change, negative = growth inhibition, usual class: inhibitors; 12% of 420,000 active; also: potency is read from the fitted curve at half-maximal effect; % is scaled to controls: 0 for no effect and ±100 for the full control effect; nearly all actives have a fitted effect of over 55% in size
#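 Chicken DT40 Tdp1-/- cells complemented with human TDP1, 400 cells/well, exposed to compounds plus 20 nM camptothecin for at least 48 h at 37 C; viability read as ATP content by CellTiter-Glo luminescence.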
# IL1B secr inh – inhibitors of inflammasome signaling (IL-1 beta secretion); 4.7% of 360,000 active; THP-1 LPS/ATP IL-1B secretion, AlphaLISA, 16 h; hits give low values; activity change, % at 57.5 µM; in the data active = activity change below about -50%; inconclusive = mostly about -30% to -49%; also: % is scaled to controls: 0 for no effect and ±100 for the full control effect
#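 THP-1 cells pretreated 1 hr with compounds (up to 57.5 uM final), then stimulated with LPS (250 ng/mL final) plus ATP (1.25 mM final); secreted IL-1B measured by AlphaLISA after 16 hr, decreased signal indicating inhibition.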
# * marks the source's active call; other numbers are inactive results; ? = inconclusive; . = no result shown. Unless noted, calls follow the shape of the dose curve; as a rule, active = well fitted curve in the direction sought with a large enough effect; inconclusive = small, poorly fitted or top-dose-only effect, or another doubt; inactive = no such curve, though single readings can be large; an effect the other way counts as inactive or inconclusive.
SMILES,DT40 TDP1 no CPT,HepG2 viability,TGFb SMAD3 inh,TDP1 block,DT40 TDP1 CPT,IL1B secr inh
CC(=O)Nc1cccc(NC(=S)Nc2ccc(F)c(Cl)c2)c1,?,-59%,?,.,16µM*,-7
S=c1[nH]nc(-c2ccco2)n1Cc1ccccc1,-3%,11%,-13%,-3%,-8%,37
COc1nc(NCCc2ccc(OC)c(OC)c2)nc(Nc2ccccc2)n1,?,-11%,-16%,.,15µM*,-81*
COc1c(C)c2c(c(O)c1CC=C(C)CCC(=O)OCCN1CCOCC1)C(=O)OC2,.,.,.,8%,.,.
COC(=O)CCC(=O)N(CCN(Cc1ccccc1)C(=O)CCC(=O)OC)Cc1ccccc1,-12%,-37%,4%,.,?,48
CCC(=O)/C=C1\Sc2ccc(OC)cc2N1CC,16µM*,-29%,10%,4%,?,-6
CCN(CC)S(=O)(=O)c1ccc(NC(=S)Nc2ccccc2)cc1,?,8%,0%,.,?,-1
CCOc1cccc(N2CCN(CCNC(=O)Nc3ccc(C)cc3)CC2)c1C,?,-6%,17%,.,?,-68*
O=C(CNCCc1ccc(Cl)cc1Cl)NCc1ccco1,-18%,-15%,0%,5%,-17%,-3
C=C[C@@H]1c2cc(C)ccc2N(S(=O)(=O)c2ccc(C)cc2)[C@H](c2ccc(C(C)(F)F)cc2)C1(C#N)C#N,?,-6%,-12%,.,?,.
COc1ccc(-n2c(=O)cnc3cnc(OC)nc32)cc1,0%,.,.,.,-3%,.
CCC(c1nnnn1Cc1ccccc1)N(Cc1ccccc1)Cc1cc2cc(C)ccc2[nH]c1=O (configuration not stated),?,-15%,?,4%,11µM*,.
Cc1ccccc1N1CCN(Cc2ccc(Br)o2)CC1,-30%,7%,-6%,.,?,-7
CCn1nc(NC(=O)CC(C)C)c2cc3ccc(C)cc3nc21,?,-4%,-11%,.,29µM*,2
COC(=O)c1c(NC(=O)Cc2ccccc2)sc2c1CC(C)(C)NC2(C)C,?,8%,-4%,.,?,?
CCc1nc2ccc(C(=O)Nc3cccc(OCC(=O)N(C)C)c3)cn2c1N(CC)CCOC,16µM*,-23%,-28%,.,16µM*,-20
CN1CCN(c2ccccc2NC(=O)c2cccc(OCc3ccccc3)c2)CC1,21µM*,-52%,2%,3%,?,-65*
O=C(c1ccc(Cl)cc1)C1CCN(C(=O)c2ccc(F)cc2)CC1,10µM*,-24%,?,.,21µM*,-5
CCCCC(=O)NS(=O)(=O)c1ccc(NS(C)(=O)=O)cc1,1%,31%,24%,3%,4%,11
CCOC(=O)C1=C(CN2CCN(c3cc(C)ccc3C)CC2)NC(=O)NC1c1ccc(Cl)cc1 (configuration not stated),16µM*,-32%,?,7%,?,.
O=C(NC1CC1)c1c(O)c2ccccc2[nH]c1=O,-14%,7%,-15%,.,?,-61*
COC(=O)C(Cc1ccc(O)cc1)NC(=O)CCOc1ccc(OC)cc1 (configuration not stated),18%,47%,18%,.,6%,23
CCCCCCCCN1C(=O)[C@H](CC(=O)NCC2CCCCC2)C[C@@]2(C(=O)OC)CCCCC=C12,16µM*,.,.,.,21µM*,0
COc1ccc(CCN2C(=O)CSC2=S)cc1OC,2.6µM*,-58%,?,.,2.9µM*,-73*
CC1(c2nnnn2-c2ccc3c(c2)OCCO3)CCC(=O)N1Cc1ccc(F)cc1 (configuration not stated),-17%,.,.,.,0%,0
SMILES,DT40 TDP1 no CPT,HepG2 viability,TGFb SMAD3 inh,TDP1 block,DT40 TDP1 CPT,IL1B secr inh
CCN(CC)C(=O)Cn1c(=O)n(CC(=O)N2CCCCC2)c(=O)c2sccc21,1%,5%,0%,5%,-2%,-16
O=C(OCc1ccccc1)N1CCC2CC1c1c2cccc1N1CCOCC1 (configuration not stated),?,-6%,1%,.,?,-17
O=Cc1cccc2ccc3cccc(C(=O)O)c3c12,2%,-47%,0%,.,4%,12
O=C(C[C@@H]1C/C=C\CCCC(=O)OC[C@@H]2CCCN2C1=O)N[C@H](CO)Cc1ccccc1,-8%,1%,5%,0%,4%,1
CCn1nc(NC(=O)c2ccncc2)c2cc3cc(C)ccc3nc21,23µM*,-11%,-2%,-4%,?,?
CCS(=O)(=O)c1ccccc1C(=O)Nc1ccc(-c2nc3ccccc3s2)cc1,15µM*,6%,6%,3%,?,.
COc1ccc2c(c1)CCc1c(C(=O)Nc3c(C)nn(Cc4ccc(Cl)c(Cl)c4)c3C)noc1-2,13µM*,-1%,-21%,6%,12µM*,.
COc1ccc(/C=N/NC(=O)CCSc2nc3ccccc3s2)cc1OC,29µM*,3%,0%,7%,13µM*,-20
COc1cc2ccccc2cc1C(=O)N(CCN(C)C)c1nc2c(C)cccc2s1,23µM*,-27%,?,15%,16µM*,-61*
CCOc1ccccc1C(=O)N1CCc2cc(OC)c(OC)cc2C1COc1ccc2c(C)cc(=O)oc2c1 (configuration not stated),9.2µM*,6%,1%,0%,?,.
COc1ccc(NC(=O)c2cc(-c3cc(C)ccc3O)n[nH]2)cc1Cl,?,-10%,7%,5%,-17%,-8
CCCCCCNC(=O)OC12CN(C(=O)OC(C)C)N(C(=O)OC(C)C)CC1(O)CN(S(=O)(=O)c1ccc(C)cc1)C2 (configuration not stated),21µM*,-32%,?,.,?,-26
CCCCN(Cc1cc2cc(C)ccc2[nH]c1=O)C(=O)c1cccc(Cl)c1,?,0%,?,4%,?,.

# High-throughput results (PubChem)
